# Experimental data as given in PubChem BioAssay AID2685 (National Center for Advancing Translational Sciences (NCATS), 2010).
# The whole screen tested about 320,000 compounds, of which about 2,100 (0.66%) were called active. Not shown: some 53% with an inconclusive outcome. The call rests on the fitted dose curve; in most records, active means well fitted inhibition curve with a large enough effect in the signal ratio, with a control signal flat (not every such curve was filed as active); inconclusive means small, poorly fitted or top-dose-only effect, or effect the other way, or a change in a side signal; inactive means flat fitted curve, though single readings scatter; the % refers to the signal ratio. This excerpt belongs to a sample that is enriched for actives.
# Experiment: qHTS Assay for Lipid Storage Modulators in Drosophila S3 Cells;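 on cell number change: cells counted by Cell Tracker Red CMTPX staining in the red channel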
# Details: BODIPY lipid droplet fluorescence, 18-24 h, cells fed with added oleic acid; cell number change: measured here: cell count max response; series mostly up to 46.1 µM
# In short: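 Drosophila S3 cells got compounds at several concentrations plus oleic acid (400 uM solution). Laser-scanning cytometry with 488 nm excitation read lipid droplets at 500-530 nm and cells at 575-640 nm. Percent activity was relative to 20 uM Triacsin C.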
# Potency means the concentration at half of the fitted maximal effect.
Compound,Potency,cell number change [%]
CSc1cccc(NC(=O)C2CC(=O)N(Cc3ccccc3)C2)c1 (centres undefined),inactive,8.1
COc1ccc(CN2C(=O)c3cccnc3C2=O)cc1S(=O)(=O)N(C)c1ccc(C)cc1,inactive,8.02
O=C(Nc1cccc(NC(=O)c2ccc(Br)o2)c1)c1ccccc1,inactive,-12.9
CC(C)(C)c1ccc(C2(C)NC(=O)N(CC(=O)NCc3cccs3)C2=O)cc1 (centres undefined),5.17 µM (active),3.77
Cc1sc2ncn(CC(=O)N3CCCCC3)c(=O)c2c1S(=O)(=O)N1CCC(C)CC1,inactive,18.5
O=C1OCCN/C1=C\C(=O)c1ccc(Cl)cc1,inactive,19.7
CC(=O)N1CCc2cc(Br)cc(S(=O)(=O)N3CCCCC3)c21,inactive,-26.2
Cc1ccccc1C(=O)N1CCCC(N2CCN(Cc3ccc4c(c3)OCO4)CC2)C1 (centres undefined),inactive,0.496
CC(C)(C)OC(=O)N1CCN(c2ccc(NC(=O)c3ccco3)cc2)CC1,3.26 µM (active),4.03
O=C(COC(=O)CNS(=O)(=O)c1cccc(Br)c1)NC(=O)Nc1ccc2c(c1)OCCO2,inactive,
O=C(Nc1cccc2ccccc12)c1cccc(F)c1,inactive,-3.54
CC1(C)Cc2c(c(=S)nc(-c3ccccc3)n2CCO)CO1,0.259 µM (active),-12.1
Cc1ccc(S(=O)(=O)N(C)/N=C/c2ccc(N(C)C)cc2)cc1,inactive,12.7
CC(NC(=O)c1cccc(N(C)C)c1)c1ccc(-n2ccnc2)cc1 (centres undefined),inactive,
NC(=O)c1nsc(C(=O)N(CC(=O)NC2CCCCC2)Cc2ccc(F)cc2)c1N,inactive,
CC(Oc1cc2oc(=O)c3c(c2cc1Cl)CCC3)C(=O)NCCCN1CCCC1=O (centres undefined),1.64 µM (active),-19.6
CC(=O)c1cccc(NC(=O)CN(C2CCCCC2)S(C)(=O)=O)c1,inactive,
CCCCc1ccc(NC(=S)NCCO)cc1,inactive,
CCCn1c(-c2ccc(OC)cc2)nc2c(=O)n(C)c(=O)[nH]c21,29.1 µM (active),11.6
CC(C)NS(=O)(=O)c1ccc(CCC(=O)NCc2ccccn2)cc1,inactive,6.74
COC(=O)/C(C#N)=C\c1c(OC)[nH]c2ccccc12,inactive,-7.03
O=C(c1ccc(CS(=O)c2ccccc2Cl)o1)N1CCCCCC1 (centres undefined),inactive,-21.2
Cc1c(C)c2ccc(OC(C)C(=O)N3C[C@H]4C[C@@H](C3)c3cccc(=O)n3C4)c(C)c2oc1=O (some centres undefined),inactive,10.4
O=C(N=C1N=C2C=CC=CN2Cc2ccccc21)c1ccc(S(=O)(=O)N2CCCC2)cc1,inactive,13.8

Compound,Potency,cell number change [%]
C/C(=N/Nc1ncc(C(F)(F)F)cc1Cl)c1ccncc1,inactive,-2.18
O=C(NCCCN1CCCCC1)C1CCCN(c2ncnc3c2nc2n3CCCCC2)C1 (centres undefined),29.1 µM (active),-4.96
O=C(CN1C(=O)NC2(CCCCCCC2)C1=O)Nc1ccc(Cl)cc1,inactive,27.1
Cc1ccccc1S(=O)(=O)Cc1ccc(C(=O)NC2CCC(C)CC2)o1 (centres undefined),18.4 µM (active),-18.5
COc1cccc(CNC(=O)CN(C)S(=O)(=O)c2ccc3c(c2)c(=O)n(C)c(=O)n3C)c1,inactive,-15.3
CS(=O)(=O)Nc1ccc(C(=O)NC2CCCC2)cc1,2.91 µM (active),-0.712
Cc1ccc(-n2nc3c(=O)n(CC(=O)NCCc4ccc(Cl)cc4)nc(C)c3c2C)cc1,inactive,-10.8
CCCc1cc(=O)oc2cc(C)cc(OCC(=O)NCc3ccncc3)c12,inactive,4.58
CC1=C(C(=O)NC2CCCc3c2cnn3-c2cc(F)cc(F)c2)OCCO1 (centres undefined),inactive,4.32
CCC1Sc2ccc(S(=O)(=O)CCC(=O)NCc3ccc(C)o3)cc2NC1=O (centres undefined),inactive,-1.81
OCCN1CCN(CCSc2ccccc2)CC1,inactive,0.698
O=S(=O)(c1ccc2c(c1)N(Cc1ccc(Cl)cc1)C1CCCN21)N1CCOCC1 (centres undefined),inactive,-5.65
CNc1ccc(Oc2c(F)c(F)nc(F)c2F)cc1,inactive,-27.7
Cc1ccc(NC(=O)COC(=O)CSC(=S)N2CCOCC2)cc1C,inactive,1.5
CCOC(=O)C(C)(C)N(Cc1cccc(C)c1)S(=O)(=O)c1cccc([N+](=O)[O-])c1,inactive,-5.11
C=CC(C)N1C(=O)S/C(=C\c2ccc(N3CCOCC3)cc2C)C1=O (centres undefined),4.11 µM (active),
COc1ccccc1-c1ccc(SCC(=O)NCc2ccc3c(c2)OCO3)nn1,inactive,
O=C(CCc1nnc2n(Cc3ccc(Cl)cc3)c(=O)c3ccccc3n12)N1CCN(c2ccccn2)CC1,inactive,-18.3
O=C(c1cccc(C(=O)N2CCN(c3ccccc3)CC2)c1)N1CCN(c2ccccc2)CC1,inactive,-3.1
O=C(CC(Sc1ccc(Br)cc1)C(=O)O)c1ccc(F)cc1 (centres undefined),inactive,-1.05
CC(NC(=O)NC(N)=O)(C(F)(F)F)C(F)(F)F,inactive,2.2
COc1ccccc1Cn1c(C)nc2ccccc21,inactive,10.6
CCOc1ccccc1/C=N/NC(=O)c1nnn(-c2nonc2N)c1CN1CCCC1,20.6 µM (active),16
COc1ccc(C(=O)NCCc2c[nH]c3ccccc23)cc1OC,inactive,-1.75
